Growth data for 13 molecules are collected here from PubChem BioAssay (NCI).

Among the test systems are SK-MEL-2 melanoma; EKVX NSCLC; SN12C renal; UO-31 renal; TK-10 renal; ACHN renal; CCRF-CEM leukemia; MOLT-4 leukemia; SR leukemia; A498 renal.
Common to all, as to test: NCI-60 one-dose screen, 48 h (100 = growth as untreated, 0 = no growth, -100 = all killed)
What all share (conditions): 10 µM unless noted

Structures are written as SMILES. Compounds without any hit were thinned out: in the full panel of roughly 83,000, 20% have a hit.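 Cells were grown in 96-well plates and exposed to the test compound at a single concentration for 48 hours; results are reported as percent growth, with values below 10 considered active.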 Unmarked numbers belong to inactive results. Calls of active or inactive are those of the source.

Turning to `COc1cc(C(=O)Nc2cc(OC)c3ccn(C)c3c2)cc2c1C[C@]1(C)CC[C@@H](O)C(C)(C)[C@H]1O2`, the growth in the test on SK-MEL-2 melanoma was -7.94% (active); in the test with EKVX NSCLC, 33.5%; with SN12C renal, 46.8%; with UO-31 renal, -5.02% (active); with TK-10 renal it was 36.9%; in the test on ACHN renal, 18%. Further, the growth with CCRF-CEM leukemia is 5.35% (active); in the test with MOLT-4 leukemia, -8.72% (active); in the test with SR leukemia, 11.5%.
Turning to `COc1ccc2nc3nc4ccc[nH]c4cc3c2c1`, the growth is 108% with SK-MEL-2 melanoma; 67.6% with EKVX NSCLC; 89.7% in the test on SN12C renal; 61.5% in the test with UO-31 renal; 82.2% with TK-10 renal; 76% in the test on ACHN renal. Besides, the growth in the test with CCRF-CEM leukemia was 97.5%; with MOLT-4 leukemia it was 93.6%; in the test with SR leukemia, 43.6%.
For `CCC[S@@](=O)c1ccc2nc(NC(=O)OC)[nH]c2c1`, the growth in the test with SK-MEL-2 melanoma is 95.1%; with EKVX NSCLC, 90.2%; in the test with SN12C renal, 96.4%; with UO-31 renal it was 90.9%; in the test on TK-10 renal, 91.9%; in the test with ACHN renal, 102%. Further, the figures for the growth in the test on CCRF-CEM leukemia, in the test on MOLT-4 leukemia and in the test with SR leukemia were 86.4%, 74.5% and 41.6%, respectively.
With `COc1cc(C(=O)N2CCN(c3ccccc3OC)CC2)c(NC(=O)c2cnccn2)cc1OCc1ccccc1`, the growth in the test with SK-MEL-2 melanoma is 85.7%; in the test with EKVX NSCLC it was 57.2%; in the test with SN12C renal, 88.6%; in the test with UO-31 renal, 39%; with TK-10 renal, 102%; in the test with ACHN renal it was 92.5%. In addition, the growth in the test on CCRF-CEM leukemia was -44% (active); in the test on MOLT-4 leukemia, 52.4%; in the test on SR leukemia, 60.7%.
As to `Cc1[nH]c2ncnc(Oc3ccc(NC(=O)Nc4ccc(Cl)c(C(F)(F)F)c4)cc3)c2c1C`, the growth in the test on SK-MEL-2 melanoma is 61.2%; with EKVX NSCLC, 43%; in the test with SN12C renal it was 69%; with UO-31 renal it was 70.1%; in the test on TK-10 renal it was 81.1%; in the test with ACHN renal, 39.9%. For the same molecule, the growth is 24.1% in the test with CCRF-CEM leukemia, 27.4% in the test on MOLT-4 leukemia and 9.11% (active) in the test on SR leukemia.
`CC(=O)[C@@H]1CC[C@]2(C(=O)O)CC[C@]3(C)[C@H](CC[C@@H]4[C@@]5(C)Cc6c([nH]c7ccccc67)C(C)(C)[C@@H]5CC[C@]43C)[C@@H]12`: the growth in the test on SK-MEL-2 melanoma is 79.5%; with EKVX NSCLC it was 42.3%; in the test with SN12C renal it was 69.3%; in the test on UO-31 renal, 48.6%; in the test on TK-10 renal, 63.6%; in the test on ACHN renal, 46.5%. Further, the growth is 61.7% in the test on A498 renal, 62.9% in the test with CCRF-CEM leukemia, 49.6% with MOLT-4 leukemia and 73.5% in the test on SR leukemia.
Regarding `COC1=CC2C=C(C3N(c4ccccc4)NC(=O)[C@@H]4CCCN34)C(=O)NC2C=C1` (stereo not given in full), the growth in the test on SK-MEL-2 melanoma was 97.9%; with EKVX NSCLC, 96.7%; in the test with SN12C renal it was 107%; in the test on UO-31 renal, 86.9%; in the test on TK-10 renal, 100%; with ACHN renal it was 102%. Also, the values for the growth with CCRF-CEM leukemia, in the test with MOLT-4 leukemia and in the test on SR leukemia were 113%, 124% and 105%, respectively.
Take `CC1CCN(CCCCCOc2ccc3oc4ccccc4c(=O)c3c2)CC1`: the growth in the test with SK-MEL-2 melanoma was 102%; in the test with EKVX NSCLC it was 89%; with SN12C renal, 69.3%; in the test on UO-31 renal it was 63.1%; with TK-10 renal it was 71.4%; in the test on ACHN renal, 95.3%. Moreover, the figures for the growth in the test on CCRF-CEM leukemia, in the test on MOLT-4 leukemia and in the test with SR leukemia were 77.1%, 53.2% and 47.5%, respectively.
For `COc1ccc(-c2nc(C#N)c(NCC(c3ccco3)N3CCCC3)o2)cc1` (stereo not given), the growth is 53.3% in the test with SK-MEL-2 melanoma; 54.2% with EKVX NSCLC; 49.5% with SN12C renal; 51.5% with UO-31 renal; 82.1% in the test on TK-10 renal; 43.9% in the test on ACHN renal. Moreover, the growth in the test with CCRF-CEM leukemia is 18.4%; in the test with MOLT-4 leukemia, 29.7%; in the test on SR leukemia, 21.1%.
As to `OCCNc1nc(NCCO)nc(Nc2ccc(C3=NN(c4cc(Cl)cc(Cl)c4)C(c4ccccc4)C3)cc2)n1` (stereo not given), the growth is 40.4% with SK-MEL-2 melanoma; 59.4% in the test with EKVX NSCLC; 55% in the test with SN12C renal; 56.9% in the test with UO-31 renal; 74.1% with TK-10 renal; 42.2% in the test on ACHN renal. Also, the growth is 24.3% with CCRF-CEM leukemia, 20.5% in the test on MOLT-4 leukemia and 5.4% (active) in the test on SR leukemia.
`CC(=O)c1cc2c(N)c(C(=O)Nc3ccccn3)sc2nc1C`: the growth in the test with SK-MEL-2 melanoma was 53.6%; in the test on EKVX NSCLC, 74.7%; in the test on SN12C renal, 92.7%; with UO-31 renal, 86.7%; with TK-10 renal, 90.8%; in the test on ACHN renal it was 98.9%. Besides, the results for the growth in the test with CCRF-CEM leukemia, in the test on MOLT-4 leukemia and in the test on SR leukemia were 102%, 98.2% and 69.2%, respectively.
In the case of `COc1ccc(/C=C/C(=O)/C=C(/C=C/c2ccc(OC)c(OC)c2)OB(F)F)cc1OC`, the growth in the test with SK-MEL-2 melanoma is 76.8%; in the test with EKVX NSCLC, 38%; in the test on SN12C renal, -5.34% (active); in the test with UO-31 renal it was 40%; with TK-10 renal, 36.9%; in the test with ACHN renal, -15.8% (active). In addition, the growth with A498 renal was 95.7%; with CCRF-CEM leukemia, -12% (active); in the test with MOLT-4 leukemia it was 1.45% (active); with SR leukemia, 0.197% (active).
With `CSc1nc(-c2ccco2)c2c(N)[nH]nc2n1`, the growth is 99.3% in the test with SK-MEL-2 melanoma; 81.2% in the test with EKVX NSCLC; 109% in the test with SN12C renal; 88.3% with UO-31 renal; 105% in the test with TK-10 renal; 101% in the test on ACHN renal. Further, the growth with A498 renal was 66.4%; in the test with CCRF-CEM leukemia it was 111%; with MOLT-4 leukemia, 82.7%; in the test on SR leukemia it was 76.1%.
